Data from PubChem BioAssay AID624071 (Southern Research Specialized Biocontainment Screening …, 2012).
Active and inactive are the calls of the source. No rule for the calls is given here.

Assay: Dengue virus CPE inhibition, flavivirus guanylyltransferase probe project, cell-based, secondary screen (AID 624071)
Conditions: Dengue virus CPE inhibition assay, cell viability; series mostly up to 100 µM

Row | Structure (SMILES) | outcome
1 | O=C(O)CSc1cc(NS(=O)(=O)c2cccc([N+](=O)[O-])c2)c2ccccc2c1O | inactive
2 | O=C(O)CSc1cc(NS(=O)(=O)c2ccc(Cl)cc2)c2ccccc2c1O | inactive
3 | Cc1ccc(S(=O)(=O)Nc2cc(Sc3nc(C)cc(C)n3)c(O)c3ccccc23)cc1 | inactive
4 | O=S(=O)(Nc1cc(Sc2ccccc2)c(O)c2ccccc12)c1ccc(F)cc1 | inactive
5 | Cn1c(=O)c2[nH]c(-c3ccccc3)c(O)c2n(C)c1=O | inactive
6 | O=S(=O)(Nc1cc(Cl)c(O)c2ccccc12)c1ccc(F)cc1 | inactive
7 | O=[N+]([O-])c1cccc(S(=O)(=O)Nc2cc(Sc3nc4ccccc4s3)c(O)c3ccccc23)c1 | inactive
8 | Cc1cc(C)c(S(=O)(=O)Nc2cc(SCC(=O)O)c(O)c3ccccc23)c(C)c1 | inactive
9 | O=C(O)CSc1cc(NS(=O)(=O)c2ccc(Br)cc2)c2ccccc2c1O | inactive
10 | O=[N+]([O-])c1cccc(S(=O)(=O)Nc2cc(SCc3ccccc3)c(O)c3ccccc23)c1 | inactive
11 | O=C(O)CSc1cc(NS(=O)(=O)c2ccc(F)cc2)c2ccccc2c1O | inactive
12 | Cc1cc(F)ccc1S(=O)(=O)Nc1cc(SCC(=O)O)c(O)c2ccccc12 | inactive
13 | O=S(=O)(Nc1cc(SCc2ccccc2)c(O)c2ccccc12)c1ccc(Cl)cc1 | inactive
14 | COc1ccc(OC)c(S(=O)(=O)Nc2cc(SCC(=O)O)c(O)c3ccccc23)c1 | inactive
15 | Cn1c(=O)c2[nH]c(-c3ccc(Cl)cc3)c(O)c2n(C)c1=O | inactive
16 | O=S(=O)(Nc1cc(Sc2ncn[nH]2)c(O)c2ccccc12)c1ccc(F)cc1 | inactive
17 | Cc1ccc(S(=O)(=O)Nc2cc(SCC(=O)O)c(O)c3ccccc23)cc1 | inactive
18 | O=C(O)CSc1cc(NS(=O)(=O)c2cccc3cccnc23)c2ccccc2c1O | inactive
